Measured values taken from PubChem BioAssay (NCI).
Compounds without any hit were thinned out: in the full panel of roughly 83,000, 20% have a hit.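 Activity criterion: percent growth below 10, measured after cells in 96-well plates were exposed to a single compound concentration for 48 hours.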 Active and inactive are the calls of the source.

Each compound was assayed on BT-549 breast (assay: NCI-60 one-dose screen, 48 h (100 = growth as untreated, 0 = no growth, -100 = all killed)). Conditions: 10 µM unless noted.

| SMILES | growth |
| --- | --- |
| CC(C)C1=NOC(=O)C1=Cc1cn(-c2ccco2)nc1-c1ccccc1 | 116% (inactive) |
| CCOC(=O)Nc1ccc2c(c1)/C(=N\NC(=S)NC)c1ccccc1-2 | 94% (inactive) |
| COc1ccc(/C=C(/C(=O)c2ccc(Cl)cc2)C(=O)C(F)(F)F)cc1 | 111% (inactive) |
| O=[N+]([O-])c1cccc(N=NNc2cccc([N+](=O)[O-])c2)c1 | 101% (inactive) |
| CCn1cc(-c2ccnc(NCCNS(=O)(=O)c3cccc4ccccc34)c2)c(-c2cccc(O)c2)n1 | 109% (inactive) |
| COc1cc2c(=O)[nH]c3cc([N+](=O)[O-])ccc3c2cc1[N+](=O)[O-] | 50.4% (inactive) |
| Cc1ccc(S(=O)(=O)NCCCNc2nccc(-c3c(-c4cccc(F)c4)nc4occn34)n2)cc1 | 92.1% (inactive) |
| Clc1ccccc1/C=N\Nc1ccccn1 | 114% (inactive) |
| CC(C)C1=NOC(=O)C1=Cc1cn(-c2ccccc2)nc1-c1cccc([N+](=O)[O-])c1 | 109% (inactive) |
| CC(C)C1=NOC(=O)C1=Cc1cn(-c2cccnc2)nc1-c1ccccc1 | 125% (inactive) |
| COc1ccc(N(c2nc(-c3ccc([N+](=O)[O-])cc3)cs2)C(C)C)cc1 | 97% (inactive) |
| O=S(=O)(NCCNc1nccc(-c2c(-c3cccc(F)c3)nc3occn23)n1)c1ccc(C(F)(F)F)cc1 | 106% (inactive) |

Each compound was assayed on MDA-MB-435 melanoma in the same assay as above. Conditions: 10 µM unless noted.

| SMILES | growth |
| --- | --- |
| CCNc1cc2c(cc1Br)-c1ccccc1C2=O | 114% (inactive) |
| Cn1cc(-c2noc(-c3cn(C)c4ncccc34)n2)c2cc(Cl)ccc21 | 87% (inactive) |
| N#Cc1ccc(-c2ccc(COc3ccc(CC4SC(=O)NC4=O)cc3)cc2)cc1 (stereo not drawn) | 45.4% (inactive) |
| O=C(N[C@@H]1CCCc2ccccc21)[C@H](CCC(=O)N1CCN(C2CCCCC2)CC1)N1C(=O)[C@@H](N2C(=O)OC[C@@H]2c2ccccc2)[C@H]1/C=C/c1ccccc1 | 9.89% (active) |
| CCOC(=O)/C(C#N)=C(\C)CCc1ccccc1 | 110% (inactive) |
| COc1ccc(C(=O)CSc2nccc(Nc3ccc(C(=O)O)cc3)n2)cc1 | 106% (inactive) |
| O=C(NCCCCCCCNC(=O)OCc1ccc2c(Cl)cc(Cl)c(O)c2n1)OCc1ccc2c(Cl)cc(Cl)c(O)c2n1 | -86.4% (active) |
| CCN(CCO)CCC(=O)c1ccc([N+](=O)[O-])cc1 | 111% (inactive) |
| CCOC(=O)COc1c(C)cc(SSc2cc(C)c(OCC(=O)OCC)c(C)c2)cc1C | 114% (inactive) |
| CC(C)C1=NOC(=O)C1=Cc1cn(-c2ccco2)nc1-c1ccccc1 | 91.9% (inactive) |
| COc1ccc2c(c1)c(-c1noc(-c3cn(C)c4ncc(F)cc34)n1)cn2C | 77.1% (inactive) |
| CCn1cc(-c2ccnc(NCCNS(=O)(=O)c3cccc4ccccc34)c2)c(-c2cccc(O)c2)n1 | 96.1% (inactive) |
| Cc1ccc(-c2cc(O)c(-c3ccc(C)cc3C)cc2O)c(C)c1 | 66.5% (inactive) |
| CCc1ccc(-c2ccc(COc3ccc(CC4SC(=O)NC4=O)cc3)cc2)cc1 (stereo not drawn) | 57.9% (inactive) |
| CCCn1ccnc1C(O)c1ccc(OCc2ccccc2)c(OC)c1 (stereo not drawn) | 94.3% (inactive) |
| O=C(Nc1cc(F)cc2cccnc12)c1cnc(N2CCNCC2)cn1 | 77.3% (inactive) |

| SMILES | growth |
| --- | --- |
| O=C(CCCSc1nc(-c2ccccc2)cc(-c2ccccc2)n1)NO | 12.3% (inactive) |
| O=C(CCN1CCCCC1)c1ccc(Cl)cc1 | 105% (inactive) |
| O=C(NCCCNC(=O)OCc1ccc2c(Br)cc(Br)c(O)c2n1)OCc1ccc2c(Br)cc(Br)c(O)c2n1 | -71.2% (active) |
| Cc1ccc(N)c(O)c1 | 102% (inactive) |
| C/C=C/C1OC23CCCCC2C(C#N)(C(=N)O3)C1(C#N)C#N (stereo not drawn) | 91.8% (inactive) |
| Cc1ccc(S(=O)(=O)NCCCNc2nccc(-c3c(-c4cccc(F)c4)nc4occn34)n2)cc1 | 43.4% (inactive) |
| COc1ccc2c(c1)C(C)Cc1c(ncnc1-n1cnc3ccccc31)N2C (stereo not drawn) | 0.335% (active) |
| CC(C)C1=NOC(=O)C1=Cc1cn(-c2cccnc2)nc1-c1ccccc1 | 95.1% (inactive) |
| O=C1COCCN1c1ccc(NCc2cn(Cc3ccccc3)c3ccccc23)cc1 | 97.9% (inactive) |
| COc1ccc(N(c2nc(-c3ccc([N+](=O)[O-])cc3)cs2)C(C)C)cc1 | 89% (inactive) |
| OC(c1ccc(Cl)cc1)(c1ccc(Cl)cc1)C(O)(c1ccc(Cl)cc1)c1ccc(Cl)cc1 | 29.3% (inactive) |
| O=C(NCc1ccc(Cn2c(=O)sn(-c3ccccc3)c2=O)cc1)OCc1ccc2c(Br)cc(Br)c(O)c2n1 | -77.6% (active) |
| O=S(=O)(NCCNc1nccc(-c2c(-c3cccc(F)c3)nc3occn23)n1)c1ccc(C(F)(F)F)cc1 | 76.3% (inactive) |
| O=C(Nc1ccc(Cl)c(C(F)(F)F)c1)Nc1ccc(-c2cccnc2)cc1N1CCC(CO)CC1 | 15.5% (inactive) |
| O=C(CCNCc1ccccc1)c1ccccc1 | 109% (inactive) |
